Bioassay records deposited in PubChem BioAssay by The Scripps Research Institute Molecular Screening Center.
This is a sample that favours compounds with a hit; in the whole collection about 2.8% have one here.
pPAFAH FP inh = inhibitors of human plasma PAF acetylhydrolase (pPAFAH); AID 463082; Q13093; 330,000 compounds, 1.5% hits; recombinant pPAFAH, FP-rhodamine probe fluorescence polarization; inhibition, % at 3.39 µM;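 active means inhibition above the mean inhibition across the screen plus 3 SD, cut at about 25% in these data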;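 further: inhibitors block binding of the rhodamine activity-based probe so polarization drops; 0% = enzyme with DMSO and 100% = wells lacking pPAFAH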
PAFAH2 FP inh = PAFAH2 (human) inhibition; 340,000 compounds, 0.99% hits; Q99487; recombinant PAFAH2, FP-rhodamine activity probe, fluorescence polarization; AID 492956; inhibition, % at 3.39 µM;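 active means inhibition above the mean over all tested compounds plus 3 SD, cut at about 30% in these data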;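 further: inhibitors block probe labeling of enzyme so polarization drops; 0% = enzyme with DMSO and 100% = wells lacking PAFAH2 protein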
PME-1 primary = PME-1 (human) inhibition; recombinant PME-1, FP-Rh probe fluorescence polarization; inhibition, % at 5.9 µM; 320,000 compounds, 0.53% hits;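 active means inhibition above the campaign mean of all compounds plus 3 SD, cut at about 26% in these data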;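 further: competitive labeling of PME-1 active site by serine hydrolase directed probe; 0% = PME-1 with DMSO and 100% = wells lacking PME-1 enzyme; inhibitors block probe labeling so polarization falls and inhibition rises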
Target sequence (Q9Y570 whole entry, looked up): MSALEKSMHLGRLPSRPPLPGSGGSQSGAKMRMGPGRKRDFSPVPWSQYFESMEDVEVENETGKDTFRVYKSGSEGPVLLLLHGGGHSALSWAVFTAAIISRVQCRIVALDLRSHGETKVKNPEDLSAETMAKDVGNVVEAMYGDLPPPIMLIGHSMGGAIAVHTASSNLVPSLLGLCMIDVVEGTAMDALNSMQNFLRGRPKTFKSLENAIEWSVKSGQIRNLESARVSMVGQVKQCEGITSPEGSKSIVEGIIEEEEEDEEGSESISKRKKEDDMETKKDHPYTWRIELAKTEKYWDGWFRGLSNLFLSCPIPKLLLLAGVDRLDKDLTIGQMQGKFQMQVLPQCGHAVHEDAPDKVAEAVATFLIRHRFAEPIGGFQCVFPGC
PAFAH1B3 FP inh = blocks human PAF acetylhydrolase 1B catalytic subunit 3; recombinant PAFAH1B3, FP-rhodamine probe, fluorescence polarization; inhibition, % at 3.39 µM; 340,000 compounds, 0.28% hits;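 active means inhibition above the screen-wide average of all tested compounds plus 3 SD, cut at about 25% in these data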;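 further: 0% = enzyme with DMSO only and 100% = wells lacking PAFAH1B3 protein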
Fam108B inh = blocks mouse Fam108B hydrolase in RBBP9 counter-screen; inhibition, % at 9.51 µM; 300,000 compounds, 0.33% hits; recombinant Fam108B, FP-Rh probe fluorescence polarization;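 active means inhibition above the screen mean inhibition plus 3 SD, computed separately per campaign, cut at about 18% in these data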;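 further: inhibitors lower polarization as less probe binds the enzyme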
PAFAH1B2 FP inh = blocks human PAF acetylhydrolase 1b catalytic subunit 2 | recombinant PAFAH1B2, FP-rhodamine activity probe, fluorescence polarization | inhibition, % at 3.39 µM | AID 492953 | 340,000 compounds, 1.2% hits;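 active means inhibition above the mean of all tested compounds plus 3 SD, cut at about 24% in these data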;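 further: 0% = enzyme with DMSO and 100% = wells lacking PAFAH1B2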
Target sequence (P68402 whole entry, looked up): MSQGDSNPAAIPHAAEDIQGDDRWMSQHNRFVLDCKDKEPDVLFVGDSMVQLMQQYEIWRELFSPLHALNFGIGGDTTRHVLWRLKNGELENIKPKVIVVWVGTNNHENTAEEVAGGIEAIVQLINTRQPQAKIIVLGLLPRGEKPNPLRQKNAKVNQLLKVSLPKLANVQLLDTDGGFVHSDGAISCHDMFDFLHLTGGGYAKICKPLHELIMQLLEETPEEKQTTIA
Numbers without * were called inactive; / = no result shown.

SMILES	pPAFAH FP inh	PAFAH2 FP inh	PME-1 primary	PAFAH1B3 FP inh	Fam108B inh	PAFAH1B2 FP inh
O=C(Cc1ccc(NC(=O)C2CCN(C(=O)C3CC3)CC2)cc1)Nc1cccc(C(=O)N2CCCC2)c1	/	2.2	/	4.9	/	3.0
CC(C)c1ccc(C(=O)COC(=O)C(O)c2ccccc2)cc1 (stereo not drawn)	29.4*	9.2	/	7.3	/	12.9
C=C1CCN([C@@H](C)C(=O)OCc2cccc(C)c2)S(=O)(=O)c2ccccc21	-1.3	10.0	4.2	4.1	2.7	0.7
CC(=O)NC(=S)NNC(=O)CCc1ccccc1	1.5	-7.1	-3.5	0.2	-0.7	1.2
O=C(CSCc1ccc(Cl)cc1)NCc1ccc2c(c1)OCO2	13.0	-1.0	5.8	-3.6	3.3	26.1*
COc1ccc(/C=C/C(=O)N2CCN(S(=O)(=O)c3ccccc3Br)CC2)cc1OC	2.6	8.1	/	5.8	/	-0.7
COc1cc(NC(=O)Nc2ccc(Cl)c(Cl)c2)c(C(=O)O)cc1OC	30.0*	13.5	18.1	4.4	4.6	24.7*
Cc1ccccc1NC(=O)COC(=O)Cc1ccsc1	27.2*	8.6	1.3	1.9	4.3	4.8
CN1CSC2=C(C#N)C(c3cccc(OCc4ccccc4)c3)CC(=O)N2C1 (stereo not drawn)	15.8	32.1*	-9.9	7.1	3.8	7.2
COc1cc(/C=C(\C#N)C(=O)NCC2CCCO2)ccc1O (stereo not drawn)	6.5	1.7	-6.8	10.7	3.2	-1.2
Cc1noc(C)c1C(=O)Nc1sc(C)c(-c2ccccc2)c1C#N	2.6	-2.8	2.2	2.0	1.2	9.0
Nc1c(C(=O)Nc2ccccc2F)sc2nc(-c3ccco3)ccc12	31.2*	23.8	36.5*	3.2	3.4	-3.4
O=C(O)c1ccc(N/N=C/c2cn(Cc3ccc(F)cc3)c3ccccc23)cc1	28.9*	15.4	12.9	5.3	15.5	6.0
COc1ccccc1CNC(=O)CCS(=O)(=O)Cc1ccc(C)cc1	18.4	-0.8	-0.6	5.5	3.9	5.6
COc1ccc(S(=O)(=O)Nc2ccc(-n3cccc3)cc2)cc1	28.1*	8.9	4.0	-0.4	-4.2	1.9
Cc1ccc(OCCNS(=O)(=O)c2ccc(Cl)cc2)cc1	3.2	8.5	9.1	5.4	/	24.5*
Cc1cc(C)c2cc(C#N)c(SCC(=O)Nc3cc(C)on3)nc2c1	0.2	-8.2	1.4	2.4	0.0	1.1
CCC(=O)N(Cc1c(C)nn(-c2ccccc2)c1Cl)c1ccc(Cl)cc1	7.5	-8.9	2.3	8.9	-1.6	24.4*
O=C(CCC1CCCN(C(=O)c2cccc(F)c2)C1)N1CCN(c2ccccn2)CC1 (stereo not drawn)	24.6*	-6.0	4.0	7.6	2.3	1.9
CCOc1ccc(C(=O)Nc2nnc(C3=COCCO3)o2)cc1	-0.6	-0.5	9.2	2.7	0.3	-1.5
COc1ccc2oc(C(=O)Nc3nc(-c4ccccn4)cs3)c(C)c2c1	13.8	-2.7	-19.6	8.9	1.7	4.7
CNC(=O)COC(=O)c1cc(-c2ccco2)nc2ccccc12	24.8*	11.6	-3.2	6.6	4.3	0.8
CSc1nc(SCC(=O)NCC2CCCO2)c2c3c(sc2n1)CN(C)CC3 (stereo not drawn)	5.1	/	-2.0	/	0.7	/
CN(C(=O)c1ccccc1C(=O)OCC(=O)Nc1ccc(S(N)(=O)=O)cc1)c1ccccc1	4.0	-5.1	4.5	7.6	3.6	3.4
COc1ccc(CCNC(=O)C(=O)NCC2OCCN2S(=O)(=O)c2ccccc2)cc1 (stereo not drawn)	3.9	-6.2	-0.6	7.5	0.7	11.3
SMILES	pPAFAH FP inh	PAFAH2 FP inh	PME-1 primary	PAFAH1B3 FP inh	Fam108B inh	PAFAH1B2 FP inh
Cc1nc2[nH]c(=S)[nH]c(=O)c2nc1C	/	0.3	/	-0.8	/	7.4
Cc1cc(C)c(C#N)c(SCC(=O)Nc2c(C)n(C)n(-c3ccccc3)c2=O)n1	-1.2	0.9	/	14.0	/	9.9
O=C(CSCc1ccc(Cl)cc1)NN=C1CCCCCC1	2.5	5.1	1.9	2.4	2.0	13.2
Cc1nn(-c2ccc(C(=O)N3CCN(S(=O)(=O)c4ccccc4C(F)(F)F)CC3)cc2)c(C)c1Cl	0.2	7.7	3.1	3.3	/	-1.3
O=C(COC(=O)CCC1CCCC1)Nc1ccccc1Br	34.1*	20.3	-4.3	10.5	/	3.0
O=C(CSc1ncn[nH]1)NCCc1ccc(Cl)cc1	1.8	10.8	0.4	8.2	1.7	30.7*
O=c1c2c3c(sc2[nH]c(=S)n1Cc1ccco1)CCC3	24.7*	19.5	1.1	3.1	1.7	2.8
COc1ccc(/C=C2\Sc3ccc(C(=O)N4CCN(Cc5ccccc5)CC4)cc3N(C)C2=O)cc1OC	16.2	5.1	41.6*	5.2	-2.2	3.5
CCC1S/C(=N\S(=O)(=O)c2cccs2)N(C2CCCCC2)C1=O (stereo not drawn)	1.2	-1.7	-4.7	3.9	3.9	25.2*
O=[N+]([O-])c1cc2oc3c(c2c(C=NCc2ccncc2)c1O)CCCC3	/	37.3*	/	26.4*	/	8.4
Cc1nc2ccc(S(=O)(=O)NCC(=O)NCc3ccc(Cl)cc3)cc2s1	-1.9	2.5	-2.1	1.7	1.2	25.2*
CCN(c1cccc(C)c1)S(=O)(=O)c1ccc2c(c1)NC(=O)CS2	9.6	20.2	8.0	3.5	0.5	8.3
COc1ccc(OC)c(CN2CCN(C(=O)c3cccc(S(=O)(=O)Nc4ccc(C)cc4)c3)CC2)c1	24.6*	-0.9	6.7	1.5	2.5	-0.5
CC(=O)Nc1ccc(C(=O)OCc2ccc(F)cc2)cc1	-0.8	22.2	0.8	-2.2	0.8	9.9
CCNC(=S)NNC(=O)c1cc(-c2cccc(OCC)c2)nc2ccccc12	16.1	-0.4	-1.2	-1.7	1.0	5.6
Cc1cc(C)n(-c2ccc(C(=O)OCC(=O)Nc3cc(Cl)ccc3[N+](=O)[O-])cc2)n1	4.2	2.9	1.3	3.7	4.7	1.1
O=C(COC(=O)c1ccc(OC(F)(F)F)cc1)Nc1ncccn1	24.8*	14.8	/	-0.8	/	0.5
O=C(CCN1C(=O)/C(=C/c2cccs2)SC1=S)N1CCCCC1	-1.6	2.3	1.3	14.6	-2.8	10.2
CCCN1CCc2nc(SCC(=O)Nc3ccc(C)c(Cl)c3)[nH]c(=O)c2C1	3.3	2.9	-5.2	0.3	-2.2	3.4
CC(C)c1ccc(/C=N/n2c(COc3ccccc3)n[nH]c2=S)cc1	9.7	34.6*	13.9	24.4	6.2	28.8*
Cc1nc2c(=O)[nH]c(=S)[nH]c2[nH]c1=O	/	45.0*	/	26.6*	/	7.4
CC1(C)Cc2c(sc3[nH]c(=S)n(Cc4ccco4)c(=O)c23)CO1	2.7	18.9	-3.5	13.9	-1.9	5.7
CCOc1ccc(S(=O)(=O)Nc2cccc(C(=O)N(C)CC(=O)Nc3ccc(OC)cc3)c2)cc1	/	-3.2	/	2.5	/	-0.8
N#Cc1c(N)nc2c3c(sc(=N)c2c1N)NC(=O)CC3c1ccccc1 (stereo not drawn)	28.4*	2.4	29.2*	7.4	9.2	-5.9
